In PubChem BioAssay:
Several values for one entry are separate records, joined by “and”; a condition that tells them apart may be missing. Identical values can stand only once. Results filed as inconclusive are left out. Where a structure was tested more than once in an assay, its records may differ in their call. Activity calls are given as the source filed them.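 The calls were made as follows, unless noted: active = thallium flux through the channel raised or lowered by more than 3 SD from vehicle-only wells, actives on both sides; inactive = the rest.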

How the values were obtained:
[1] = molecular target: ATP-dependent translocase ABCB1 (Homo sapiens) (UniProt P08183); test: P-glycoprotein substrate transport blockade – cell-based (AID 377; in the data active = fluorescence slope change above about 50%); details: MDR1-expressing cells, fluorescent substrate accumulation slope; stronger effect = higher value; concentration not given here
Sequence of ATP-dependent translocase ABCB1 (Homo sapiens) (P08183 whole entry, looked up): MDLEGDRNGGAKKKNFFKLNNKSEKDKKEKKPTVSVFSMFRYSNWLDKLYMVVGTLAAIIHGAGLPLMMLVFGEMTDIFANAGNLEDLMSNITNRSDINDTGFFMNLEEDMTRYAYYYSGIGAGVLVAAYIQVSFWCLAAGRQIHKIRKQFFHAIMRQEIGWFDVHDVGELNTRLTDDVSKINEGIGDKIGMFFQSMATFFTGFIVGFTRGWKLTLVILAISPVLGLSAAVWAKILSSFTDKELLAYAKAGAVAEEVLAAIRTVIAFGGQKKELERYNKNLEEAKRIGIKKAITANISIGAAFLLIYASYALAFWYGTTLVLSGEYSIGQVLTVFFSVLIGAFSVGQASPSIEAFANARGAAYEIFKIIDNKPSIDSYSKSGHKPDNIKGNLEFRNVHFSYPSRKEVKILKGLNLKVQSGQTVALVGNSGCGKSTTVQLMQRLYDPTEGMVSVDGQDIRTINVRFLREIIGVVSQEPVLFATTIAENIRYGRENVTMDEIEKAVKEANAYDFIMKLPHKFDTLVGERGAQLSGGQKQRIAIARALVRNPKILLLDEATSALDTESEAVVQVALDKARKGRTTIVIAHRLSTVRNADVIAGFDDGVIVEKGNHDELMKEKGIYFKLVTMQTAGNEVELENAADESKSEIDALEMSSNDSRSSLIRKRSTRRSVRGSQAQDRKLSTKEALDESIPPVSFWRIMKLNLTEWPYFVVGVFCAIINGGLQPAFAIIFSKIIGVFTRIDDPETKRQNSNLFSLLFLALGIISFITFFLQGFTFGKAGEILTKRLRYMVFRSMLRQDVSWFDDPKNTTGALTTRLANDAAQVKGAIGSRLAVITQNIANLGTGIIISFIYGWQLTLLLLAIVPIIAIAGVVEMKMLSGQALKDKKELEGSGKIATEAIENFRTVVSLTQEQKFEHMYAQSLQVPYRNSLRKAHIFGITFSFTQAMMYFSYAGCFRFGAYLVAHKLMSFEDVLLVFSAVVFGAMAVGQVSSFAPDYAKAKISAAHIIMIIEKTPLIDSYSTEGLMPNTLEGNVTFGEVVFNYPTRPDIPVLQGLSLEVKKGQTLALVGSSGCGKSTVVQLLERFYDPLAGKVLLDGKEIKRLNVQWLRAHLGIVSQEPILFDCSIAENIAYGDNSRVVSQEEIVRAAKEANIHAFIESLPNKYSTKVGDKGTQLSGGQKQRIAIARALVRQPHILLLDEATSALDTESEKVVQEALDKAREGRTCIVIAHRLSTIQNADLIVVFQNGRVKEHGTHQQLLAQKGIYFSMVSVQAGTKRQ

[2] = GFP-Q80 aggregate reduction, neuronal-like cells, cell-based, NGF-treated PC12, GFPQ80 (AID 1614); details: PC12 NGF-treated GFP-polyQ80 inclusion reduction;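 also: lower means fewer inclusions and 0 means no inclusions at all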
[3] = viability loss in pontine glioma line – cell-based, SU-DIPG-XVII, MIPE5.0, CellTiter-Glo, qHTS, dose response (AID 1347060; cut-off not given, nearly all actives have AC50 up to about 26 µM;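 as to AC50: cells exposed to compound for 48 hours before viability readout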); details: CellTiter-Glo ATP luminescence
[4] = viability loss in pontine glioma line – cell-based, SU-DIPG-XIII, MIPE4.0, CellTiter-Glo, qHTS, dose response (AID 1347061; cut-off not given, nearly all actives have AC50 up to about 37 µM;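 also: cells exposed to compound for 48 hours before readout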); details: CellTiter-Glo ATP luminescence
[5] = viability loss in pontine glioma line – cell-based, JHH-DIPG-1, MIPE4.0, CellTiter-Glo, qHTS, dose response (AID 1347062; cut-off not given, nearly all actives have AC50 up to about 27 µM); details: JHH-DIPG-1 viability, CellTiter-Glo ATP luminescence
[6] = viability loss in pontine glioma line – cell-based, SU-DIPG-XIII, MIPE5.0, CellTiter-Glo, qHTS, dose response (AID 1347064; cut-off not given, nearly all actives have AC50 up to about 23 µM); details: CellTiter-Glo ATP luminescence
[7] = viability loss in pontine glioma line – cell-based, SU-DIPG-XXV, MIPE5.0, CellTiter-Glo, qHTS, dose response (AID 1347065; cut-off not given, nearly all actives have AC50 up to about 26 µM;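 also: cells exposed to compound for 48 hours before ATP readout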); details: CellTiter-Glo ATP luminescence
[8] = growth inhibition of DIPG cells – cell-based, MIPE4.0 library, CellTiter-Glo luminescence, qHTS (AID 1347066; cut-off not given, nearly all actives have AC50 up to about 30 µM;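 also: cells exposed to compound for 48 hours before readout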); details: SU-DIPG-VI viability, CellTiter-Glo ATP luminescence
[9] = JHH-DIPG-1 glioma cell viability, MIPE5.0 library, CellTiter-Glo luminescence, qHTS (AID 1347067; cut-off not given, nearly all actives have AC50 up to about 26 µM;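 also: cells exposed to compound for 48 hours before readout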); details: JHH-DIPG-1 glioma viability, CellTiter-Glo ATP luminescence
[10] = growth inhibition of DIPG cells – cell-based, MIPE5.0 library, qHTS (AID 1347068; cut-off not given, nearly all actives have IC50 up to about 30 µM); details: SU-DIPG-XXV viability
[11] = system: Aerobactin synthetase IucA (Klebsiella pneumoniae); test: inhibition of K. pneumoniae IucA enzyme – biochemical, Tocris library, absorbance (AID 1345561; call rule not given here;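 also: 100% = enzyme without compound and 0% = no enzyme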); details: purified IucA enzyme assay, absorbance (OD) read-out; stronger effect = lower value;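 tested at 8 µM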
[12] = system: F380Y/beta1; test: BK channel mutant inhibitors and activators – cell-based, U2OS BacMam, thallium flux, beta subunits, selectivity assay, profiling panel (AID 1259406); details: U2OS BacMam BK variants, at 30 µM;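 also: initial slope of Thallos dye fluorescence rise after thallium is added; log ratio against the mean of 0.3% DMSO vehicle wells on the same plate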
[13] = system: F380Y/beta4; test: as above; details: U2OS BacMam BK variants, at 30 µM
[14] = system: R275C/beta4; test: as above; details: U2OS BacMam BK variants, at 30 µM
[15] = system: R275C/Slo1WT/beta2; test: as above; details: U2OS BacMam BK variants, at 30 µM
[16] = viability loss in pontine glioma line – cell-based, SU-DIPG-IV, MIPE4.0, CellTiter-Glo, qHTS, dose response (AID 1347063; cut-off not given, nearly all actives have AC50 up to about 30 µM;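 also: compound exposure lasted 48 hours before the viability readout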); details: CellTiter-Glo ATP luminescence

O=C(O)c1cn(C2CC2)c2cc(N3CCNCC3)c(F)cc2c1=O
active: fluorescence slope change [1] 54.5%
inactive: outcome [3] | outcome [4] | outcome [5] | outcome [6] | outcome [7] | outcome [8] | outcome [9] | outcome [10]
2: inclusion score [2]

COc1ccc(-c2nc3ccc(C4=NNC(=O)CC4C)cc3[nH]2)cc1 (stereo unspecified)
active: AC50 [3] 16.6 µM
inactive: outcome [4] | outcome [5] | outcome [8]

O=S(=O)(c1cccc2cnccc12)N1CCCNCC1
inactive: remaining activity [11] 109% | outcome [3] | outcome [4] | outcome [5] | outcome [6] | outcome [7] | outcome [8] | outcome [9] | outcome [10]

CC(C)(C(=O)O)c1ccc(C(O)CCCN2CCC(C(O)(c3ccccc3)c3ccccc3)CC2)cc1 (stereo unspecified)
inactive: remaining activity [11] 89.1% | log fold change Tl+ flux [12] -0.0158 | log fold change Tl+ flux [13] -0.0315 | log fold change Tl+ flux [14] 0.0234 | log fold change Tl+ flux [15] 0.0197

CC(C)(C)c1ccc(C(O)CCCN2CCC(C(O)(c3ccccc3)c3ccccc3)CC2)cc1 (stereo unspecified)
active: fluorescence slope change [1] 182%

CC(C)c1c(C(=O)Nc2ccccc2)c(-c2ccccc2)c(-c2ccc(F)cc2)n1CC[C@@H](O)C[C@@H](O)CC(=O)O
inactive: outcome [6] | outcome [10]

CN1[C@@H]2CC(OC(=O)[C@H](CO)c3ccccc3)C[C@H]1[C@@H]1O[C@@H]12 (stereo partly specified)
inactive: remaining activity [11] 104%

CC(C)n1c(/C=C/[C@@H](O)C[C@@H](O)CC(=O)O)c(-c2ccc(F)cc2)c2ccccc21
inactive: log fold change Tl+ flux [12] 0.0905 | log fold change Tl+ flux [13] 8.3e-05 | log fold change Tl+ flux [14] 0.103 | log fold change Tl+ flux [15] 0.0615

O=C(O)COCCN1CCN(C(c2ccccc2)c2ccc(Cl)cc2)CC1 (stereo unspecified)
inactive: fluorescence slope change [1] 28.7% | remaining activity [11] 109% | outcome [4] | outcome [5] | outcome [16] | outcome [8] | log fold change Tl+ flux [12] 0.0627 | log fold change Tl+ flux [13] 0.0511 | log fold change Tl+ flux [14] 0.0338 | log fold change Tl+ flux [15] -0.0639

C[N+]1(C)CCC(OC(=O)C(O)(c2ccccc2)C2CCCC2)C1 (stereo unspecified)
inactive: log fold change Tl+ flux [12] 0.0124 and -0.000209 | log fold change Tl+ flux [13] -0.00589 and 0.00112 | log fold change Tl+ flux [14] 0.0451 and -0.0272
0.0815 (active) and 0.0504 (inactive): log fold change Tl+ flux [15]

Cc1ccc(/C(=C\CN2CCCC2)c2ccccn2)cc1
active: fluorescence slope change [1] 91.4%
2: inclusion score [2]
inactive: remaining activity [11] 77.2%

CC1(C)[C@H](C(=O)O)N2C(=O)C[C@H]2S1(=O)=O
inactive: outcome [5] | outcome [16] | outcome [8]
